# Assay outcomes as filed in PubChem.
# PI5P4K alpha inh: inhibitors of human PI5P4K alpha | AID 652105 | PI5P4Kalpha enzyme, ADP-Glo luminescence, 60 min; stronger effect = lower value | P48426 | hit rate 1.2% among 330,000 | max response, %; active means max response of -50% or lower; inconclusive means between -30% and -50%; inactive means -30% or higher; further: value at the top dose of about 77 µM
#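 Enzyme plus substrate dispensed, test compounds pinned in, then ATP (5 microM final) added. After 60 min at RT, ADP-Glo reagent 1 for 45 min and reagent 2 for 30 min preceded luminescence imaging.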
# USP1 inh: blocks the human USP1/UAF1 deubiquitinase complex. Potency, µM (doses to about 57.1 µM), for inactives: top-dose activity change, negative = inhibition, most hits filed as inhibitors. O94782. hit rate 0.23% among 390,000. recombinant USP1/UAF1, Ub-Rhodamine cleavage fluorescence; further: potency means the concentration at half of the fitted maximal effect; nearly all actives have a fitted effect of over 60% in size
#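 USP1/UAF1 complex (1 nM) preincubated 15 min at room temperature with compound, then Ub-Rho substrate (150 nM final) added. Kinetic fluorescence at 480/540 nm over 6 reads at 60 s intervals; 50 mM HEPES pH 7.8, 0.5 mM EDTA, 0.1 mg/ml BSA, 1 mM TCEP, 0.01% Tween-20.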
# PLK1 PBD block: PLK1 (human) polo-box domain binding inhibition; AID 720504; P53350; Plk1 PBD binding of FITC phosphopeptide, fluorescence polarization; Potency, µM, for the others: max response, negative = inhibition, usual class: inhibitors; hit rate 2.8% among 360,000; further: potency means the concentration at half of the fitted maximal effect; series mostly up to about 57 µM; nearly all actives have a fitted effect of over 65% in size
# USP2a inh: USP2a (human) protease inhibition; O75604; USP2 core, Ub-CHOP2 coupled fluorogenic reporter, 485/531; Potency, µM (series often up to 38.3 µM), without a hit: top-dose activity change, negative = inhibition, hits mostly inhibitors; hit rate 0.01% among 330,000; AID 463254;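 further: potency means the concentration at half of the fitted maximal effect; plate controls were DMSO wells for no effect and full inhibition by NEM control for full effect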
#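 Deubiquitinase activity read as fluorescence (485/531 nm) after Ub-CHOP2 cleavage activates the enterokinase reporter on its substrate; USP2 core 10nM, Ub-CHOP2 and substrate 25nM each, 30min compound preincubation then 60min RT; data normalized to NEM, curves fitted.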
# WRN inhibitor: inhibitors of human WRN helicase; Q14191; WRN helicase unwinding, fluorescent forked duplex, kinetic; Potency, µM (top dose mostly 114 µM), inactives show at the highest dose activity change, negative = inhibition, usual class: inhibitors; hit rate 0.46% among 360,000; further: potency means the concentration at half of the fitted maximal effect; nearly all actives have a fitted effect of over 55% in size
#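 Kinetic red-fluorescence monitoring (525/598 nm) tracks WRN helicase activity after 100 nM fluorophore-quencher forked duplex and 2 mM ATP are added to 20 nM enzyme pretreated 15 min at room temperature with compound.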
# * = called active by the depositor; ? = inconclusive; / = no result shown; + = active, no number; [ ] = another dose, or the depositor's remark. Sampled rows, rich in hits. Any-hit rate of the full collection: about 3.3%. Unless noted, the call rests on the fitted dose curve; in most records, active means well fitted curve in the direction sought with a large enough effect; inconclusive means small, poorly fitted or top-dose-only effect, or another doubt; inactive means no such curve, though single readings can be large; an effect the other way counts as inactive or inconclusive. Unless noted, on the % scale 0 is the no-effect control and ±100 the full control effect.
SMILES,PI5P4K alpha inh,USP1 inh,PLK1 PBD block,USP2a inh,WRN inhibitor
O=C(CCn1c(=O)c2ccccc2n(Cc2cccc(F)c2)c1=O)NCc1ccc2c(c1)OCO2,/,-27%,/,/,/
O=C1N2CCCc3cccc(c32)C12Nc1ccccc1S2 (stereo unspecified),-23,-15%,24µM*,1%,-17%
O=C1/C(=C\c2ccc(Br)cc2)SC(=S)N1NS(=O)(=O)c1ccccc1,-56*,-26%,21µM*,0%,?
CCC(=O)Nc1ccc2nc3c(=O)[nH]c(=S)[nH]c3nc2c1,-66*,?,?,3%,?
Cc1cc(OC(=O)c2c(F)cc(F)cc2F)nc(C)n1,0,-7%,21µM*,2%,0%
N#Cc1c(NC(=O)c2ccc(Br)o2)n(-c2ccccc2)c2nc3ccccc3nc12,-10,6.3µM*,?,-1%,4%
Cc1ccc2sc(C)[n+](CCO)c2c1,-25,-16%,30µM*,1%,?
CCc1ccc(-n2nc(CO)c(C(=O)NC(C)c3ccc(Cl)cc3)n2)cc1 (stereo unspecified),/,-4%,/,/,/
NC(=O)COC(=O)c1cccc(S(=O)(=O)N2CCN(c3ccccc3)CC2)c1,-2,9%,-17%,3%,8%
Cc1ccc(-n2nc(C)c3c(C(=O)NCc4ccccc4)cc(C4CC4)nc32)cc1,/,0%,/,/,/
C/C(=N\Nc1ccc(C(=O)O)cc1)c1ccc(Br)cc1,-3,-7%,-26%,1%,-14%
CCOc1ccc(C(=O)NCc2nnnn2-c2ccc(C)c(C)c2)cc1OCC,/,-3%,/,/,/
COC(=O)c1nn(-c2ccccc2)c(=O)cc1O,-16,?,?,3%,-27%
O=C(c1ccc(-c2ccc([N+](=O)[O-])cc2)o1)N1CCCCCCC1,?,-12%,24µM*,0%,-11%
O=C(NC(=S)Nc1ccc(N2CCOCC2)c(Cl)c1)C(c1ccccc1)c1ccccc1,-5,-21%,27µM*,-10%,0%
Cc1cc(C)cc(NC(=O)c2sc3nc(-c4ccccc4)cn3c2C)c1,/,-18%,/,/,/
Cc1ccc(NC(=O)N2CCc3cc(S(=O)(=O)N4CCC(C)CC4)ccc32)cc1,/,-18%,/,/,/
CCOC(=O)COc1ccc(Br)cc1/C=C1\SC(N)=NC1=O,-2,-21%,-17%,2%,-8%
CCN(c1ccccc1)c1nc(=O)c2cccnc2s1,1,-18%,-9%,1%,-9%
C=CCn1c(-c2ccncc2)n[nH]c1=S,-9,-14%,-7%,0%,-3%
COC(=O)c1c(NC(=O)CS(=O)(=O)c2ccc(C)cc2)sc2c1CCCCC2,/,-19%,/,/,/
Cc1cc(C(=O)COC(=O)c2cc(Cl)c(O)c(Cl)c2)c(C)n1C,-64*,-15%,?,1%,50µM*
COc1ccc(C(=O)Nc2ccc(N3CCOCC3)cc2)cc1OC,/,-10%,-2%,1%,-13%
C#CCOc1ccc(/C=C2/C(=O)NN(c3ccc(F)cc3)C2=O)cc1OC,-8,?,12µM*,4%,-15%
Cc1ccc(NC(=S)NNc2ccc([N+](=O)[O-])cc2S(=O)(=O)Nc2ccccc2C(=O)O)cc1C,-73*,-21%,27µM*,-2%,?
SMILES,PI5P4K alpha inh,USP1 inh,PLK1 PBD block,USP2a inh,WRN inhibitor
O=C(CCCCN1CCCCC1)c1ccccc1,-9,-11%,-20%,/,3%
Oc1ccccc1/C=N/Nc1cc(N2CCCC2)nc(N2CCCC2)n1,-14,25µM*,1%,0%,0%
Cc1ccc(NC(=O)CNC(=O)N2CC(=O)Nc3ccccc32)cc1F,-19,3%,7.5µM*,4%,-7%
CCn1cc(C(=O)N2CC(C)CC(C)C2)c(=O)c2cc(S(=O)(=O)N(C)C)ccc21 (stereo unspecified),1,-4%,21µM*,0%,1%
CN(C)/C=C/C(=O)c1ccc2noc(-c3cccc(F)c3)c2c1,-66*,?,-16%,7%,-8%
O=C1CCCc2cc(S(=O)(=O)NCC3CCC(C(=O)Nc4ccc(Cl)cc4)CC3)ccc2N1 (stereo unspecified),/,5%,/,/,/
Cc1cc(-c2ccc(C)c(S(=O)(=O)NC(c3cccs3)C(C)C)c2)on1 (stereo unspecified),/,-11%,/,/,/
CC1CCN(CCCNC(=O)c2cc(Sc3ccc(F)cc3)nc3ccccc23)CC1,/,-14%,/,/,/
CNC(=O)CSc1nc2nn(-c3ccccc3)c(=O)c-2c2n1CCCCC2,/,-2%,-1%,-4%,-12%
Cc1ccc(NC(=O)CCS(=O)(=O)c2ccc(Br)s2)cc1,-10,-9%,27µM*,-2%,6%
CC[C@]12c3[nH]c4cc(-c5ccco5)ccc4c3CCN1C(=O)[C@@H](CC(=O)NC/C=C(\C)CCC=C(C)C)C[C@@H]2C(=O)N1CCN(C(=O)c2ccco2)CC1,?,?,24µM*,-19%,0%
O=C(Nc1nc(-c2ccc(Cl)cc2)cs1)c1cccnc1,?,-11%,12µM*,0%,10%
CCOC(=O)c1nnc2c(-c3ccc(Cl)cc3)c(C)nn2c1C,/,-7%,/,/,/
Cc1nc2nc(NCc3ccc(Br)cc3)[nH]n2c(=O)c1Cc1ccccc1,/,0%,/,/,/
C/C(=N\NC(=O)CSc1nc(C)[nH]c1[N+](=O)[O-])c1ccc(F)cc1,-67*,-2%,0%,-5%,-1%
COc1cccc(/C=N/NC(=O)Cn2cnc3c2c(=O)n(C)c(=O)n3C)c1,-10,-3%,24µM*,4%,-17%
NC(=O)c1cc[n+](CC2=C(C(=O)O)N3C(=O)[C@@H](NC(=O)C(c4ccccc4)S(=O)(=O)[O-])[C@H]3SC2)cc1 (stereo partly specified),-97*,35µM*,4.7µM*,0%,/
Cc1cccc(NC(=S)NC(=O)/C=C/c2ccco2)c1,-64*,-11%,?,1%,?
CCOC(=O)N1CCN(Cc2ccc(O)c3ncccc23)CC1,5,-15%,27µM*,0%,2%
COc1ccc(OC)c2c1C(=O)C(Cl)=C(Cl)C2=O,-102*,-14%,2.1µM*,2%,-30%[11.6 µM]
C/C(=N\NC(=O)c1ccncc1)c1cc2ccccc2oc1=O,3,-15%,?,0%,-31%
Cc1cccc(C(=O)Nc2nnc(SCc3cc(=O)n4cccc(C)c4n3)s2)c1,/,-12%,/,/,/
CC1CCCCN1Cc1c(O)ccc2c(=O)c(-c3nc4ccccc4s3)coc12 (stereo unspecified),-22,-25%,21µM*,-1%,-10%
